Sampled rows, rich in hits. Any-hit rate of the full collection: about 2.8%.
DRD3 antagonist – blocks the human D3 dopamine receptor; D3R cells, DiscoveRx beta-arrestin luminescence, antagonist mode; active compounds read low; max response, negative = inhibition, %; 360,000 tested, 2.5% active; in the data active = max response below about -50%; inconclusive = no clear call, values can overlap the other calls; note: % is set by controls: 0 for no effect and ±100 for the full control effect
Target sequence (P35462 whole entry, looked up): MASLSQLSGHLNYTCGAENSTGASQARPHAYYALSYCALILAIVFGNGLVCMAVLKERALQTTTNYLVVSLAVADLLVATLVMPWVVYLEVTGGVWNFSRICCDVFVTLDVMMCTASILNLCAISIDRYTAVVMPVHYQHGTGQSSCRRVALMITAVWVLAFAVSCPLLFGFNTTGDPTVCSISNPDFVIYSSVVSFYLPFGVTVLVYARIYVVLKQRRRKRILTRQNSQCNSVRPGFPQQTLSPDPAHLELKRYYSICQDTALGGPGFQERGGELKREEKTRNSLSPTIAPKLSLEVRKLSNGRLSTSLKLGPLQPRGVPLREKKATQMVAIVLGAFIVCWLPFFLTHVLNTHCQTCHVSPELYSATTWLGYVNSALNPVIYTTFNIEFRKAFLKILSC
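Cells plated overnight at 1500 cells/well, then exposed to library compounds with dopamine controls for 90 minutes at 37 degrees C. DiscoveRx reagent added for 30–60 minutes at room temperature; luminescence read, quantitative HTS format.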
DRD3 agonist – activates the human D3 dopamine receptor | 410,000 tested, 0.58% active | D3R DiscoveRx beta-arrestin cells, luminescence, 90 min | max activation, % | AID 652048; in the data active = max activation above about 30%; note: 0% is about no effect
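Agonist mode: compounds and dopamine controls were applied to plated cells for 90 min at 37 degrees C after an overnight attachment at 1500 cells/well. Luminescent read-out followed 30 - 60 minutes at room temperature with DiscoveRx detection reagent.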
RGS4 inhibitor – inhibitors of human regulator of G protein signaling 4; Transcreener GDP fluorescence polarization, RGS4-accelerated GTP hydrolysis; Potency, µM (series often up to 114 µM), without a hit: at the top dose activity change, negative = inhibition, actives largely listed as inhibitors; 390,000 tested, 0.039% active; active = well fitted inhibition curve with a large enough effect; inconclusive = small, poorly fitted or top-dose-only effect; inactive = no such curve, though single readings can be large or run the other way; note: potency is the fitted concentration of half-maximal effect; % is set by controls: 0 for no effect and ±100 for the full control effect; nearly all actives have a fitted effect of over 75% in size
Target sequence (P49798 whole entry, looked up): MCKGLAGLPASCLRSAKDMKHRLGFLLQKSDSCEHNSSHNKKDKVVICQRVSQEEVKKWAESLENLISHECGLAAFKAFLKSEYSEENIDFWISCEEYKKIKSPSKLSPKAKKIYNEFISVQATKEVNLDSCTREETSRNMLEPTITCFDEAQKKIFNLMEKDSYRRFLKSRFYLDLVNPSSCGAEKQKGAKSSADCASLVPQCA
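MLSMR compounds (23 nl, pin-transferred) preincubated 10 min at room temperature with a 500nM (2x) first reagent, then RGS4 at 900nM (2x) plus Transcreener GDP mix added; fluorescence polarization (620/688 nm) read before and after 90 min at 30 °C.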
LDHA inh – inhibitors of human lactate dehydrogenase A | P00338 | purified LDHA, NADH/diaphorase-resazurin fluorescence; active compounds read low | activity change, % (values are at about 110 or 230 µM) | 480,000 tested, 0.15% active | AID 1347041; in the data active = activity change below about -30%; inconclusive = mostly about -25% to -30%;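 note: plate controls were DMSO wells for no effect and wells without enzyme for full effect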
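Human LDH5 (2 nM) was incubated with 0.06 mM NADH and 0.2 mM pyruvate for 5 min at room temperature in Tris pH 7.4. Remaining NADH was coupled through diaphorase/resazurin, and resorufin fluorescence was read at 0 and 20 min.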
pAkt inh – Akt phosphorylation inhibition | AID 651550 | activity change, % for hits at 50 µM | 360,000 tested, 0.32% active | Neuro2A IGF-stimulated pAkt S473 HTRF, 20 min; active compounds read low; in the data active = activity change below about -80%; inconclusive = mostly about -51% to -80%; note: % is set by controls: 0 for no effect and ±100 for the full control effect
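Single-point screen (50 µM final compound) in Neuro2A cells stimulated 20 min with 6 nM IGF at 37 deg C. After lysis, Ser473-phosphorylated Akt read by HTRF (ex 330 nm, em 615/665 nm) as the 665/615 ratio.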
PI4K2A inh – inhibitors of human PI4K2A. purified PI4K2A, ADP-Glo luminescence, 1 h; active compounds read low. Q9BTU6. 420,000 tested, 0.13% active. activity change, negative = inhibition, % at 76.9 µM. AID 1346378; in the data active = activity change below about -50%; inconclusive = mostly about -30% to -49%;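 note: -100% = wells without enzyme as full effect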
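PI4K2A activity was measured by ADP-Glo luminescence: enzyme (4 ug/mL stock) and phosphatidylinositol (1.2 mM stock) in Tris pH 7.5/MgCl2/EGTA/Triton X-100 buffer were reacted with ATP (300 microM stock) for one hour at ambient temperature.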
* = called active by the depositor; i = inactive; u = inconclusive; x = not tested or not shown; ! = not active in a repeat; [ ] = dose if it differs, or a comment.

SMILES	DRD3 antagonist	DRD3 agonist	RGS4 inhibitor	LDHA inh	pAkt inh	PI4K2A inh
COc1cccc(NC(=O)c2csc3c2CCCCC3)c1	x	43.8*	-10.8%	-0.2	x	-5.5
O=C(N/N=C/c1ccccn1)c1cc([N+](=O)[O-])cc([N+](=O)[O-])c1	-78.2*	-12.8	7.0%	0.3	i	2.9
CCOC(=O)N1C(=O)[C@@](c2ccc(Cl)cc2)(C(C)C)N1C(=O)OCC	-50.7*	-25.4	-47.2%	-0.7	i	6.5
Cc1ccccc1NC(=O)CCSc1nnnn1-c1ccccc1	-23.2	31.1*	-17.5%	5.6	i	2.6
O=C(Nc1cccc(C(F)(F)F)c1)c1cc(N2CCCCS2(=O)=O)ccc1Cl	x	x	x	3.9	x	x
CCOC(=O)/C(=C/c1c(C)n(C)c2ccc([N+](=O)[O-])cc12)C(C)=O	-53.8*	-9.0	-38.1%	-12.7	i	-8.4
COc1cc(/C=C2\CCC(C3CCCC3)C2=O)ccc1OCCC(C)C (stereo not drawn)	x	x	x	14.4	x	x
COC(=O)c1cc2c(C(F)(F)F)cc(-c3ccccc3)nc2s1	x	x	x	10.9	x	x
O=C(Nc1ccccc1)c1nc[nH]c1C(=O)NCCCCNC(=O)c1[nH]cnc1C(=O)Nc1ccccc1	29.0	24.8	18.9%	0.9	i	2.9
O=C(Cn1nnc(-c2ccccc2Cl)n1)N1CCC(c2nc3ccccc3s2)CC1	x	x	x	-1.1	x	x
COc1cc(OC)c(OC)cc1CN(C)CCc1ccccn1	-2.1	9.7	-6.2%	u	i	14.2
Nc1nccnc1C(=O)NCCc1cccc(F)c1	x	x	x	9.3	x	x
COc1cc(NC(=O)C2C3C=CC(C3)C2C(=O)O)c(OC)cc1Cl (stereo not drawn)	-86.1*	3.7	-6.6%	12.9	i	1.3
CN1CCc2c(sc3c2C(=O)NC(c2ccc(-c4ccc(Cl)cc4)o2)N3)C1 (stereo not drawn)	-80.5*	-25.0	-34.6%	-0.5	i	0.7
CN(C)S(=O)(=O)c1ccc(Cl)c(C(=O)Nc2ccc(Cl)c3cccnc23)c1	x	x	x	-24.8	x	x
COc1ccc(-c2cc(C(=O)NN)[nH]n2)cc1OC	-14.1	1.4	13.9%	-3.8	i	-3.2
Cc1ccc(C(=O)NCCSC(C)(C)C)cc1	3.1	4.2	-11.9%	0.9	i	-58.8*
COC(=O)CNC(=O)COC(=O)c1ccc2ccccc2n1	x	x	x	9.7	x	x
O=[N+]([O-])c1cc(S(=O)(=O)C(F)(F)F)ccc1N1CCN(c2ccccc2)CC1	-53.7*	-20.3	-9.5%	-0.6	i	4.6
CC1CCN(CCc2nc3cc(NC(=O)NC4CCCCC4)ccc3n2C)CC1	-85.5*	-28.3	-3.1%	-1.5	x	2.3
CC(C)OC(=O)/C(C#N)=C/c1c[nH]c2ccccc12	5.5	-4.3	-27.3%	-32.5*!	i	4.7
O=c1[nH][nH]c(=S)n1C1CCCCC1	-0.3	13.3	-128.4%	-4.8	i	0.3
COc1cc2c(cc1OC)-c1c(c(C(=O)NCc3ccncc3)nn1-c1ccc(Cl)cc1)C2	x	x	x	2.4	x	x
CCc1nc2ccc(C(=O)NCCCN3CCCC3=O)cn2c1N(CC)C(=O)NCCc1ccccc1	8.7	0.5	x	1.3	x	0.9
CC(c1nc2ccccc2o1)N1C(=O)c2ccccc2C1=O (stereo not drawn)	-53.2*	11.6	1.3%	-7.5	i	-2.2
SMILES	DRD3 antagonist	DRD3 agonist	RGS4 inhibitor	LDHA inh	pAkt inh	PI4K2A inh
Cc1ccc2nc3c(c(N)c2c1)CCN3C	u	-14.6	2.2%	1.5	i	-3.4
O=C1CN(C(=O)c2cc(-c3cccnc3)nc3ccccc23)CCN1	x	x	x	-5.7	x	x
Cc1ccc(NC(=O)C(c2ccccc2)n2cnc3c2c(=O)n(C)c(=O)n3C)cc1 (stereo not drawn)	x	x	x	-5.0	x	x
COc1cc(NC(=O)Cc2c(C)c3c(OC)cc(OC)cc3oc2=O)cc(OC)c1	x	x	x	0.1	x	x
CCN(CC)c1ccc(N=Nc2nn(C)c(C)c2[N+](=O)[O-])cc1	-58.6*	-13.6	-17.9%	1.0	i	-9.9
CC(C)[C@H](NC(=O)[C@@H]1Cc2c([nH]c3ccccc23)C2c3ccccc3C(=O)N21)C(=O)N1CCC[C@@H]1C(=O)O (stereo partly drawn)	29.2	40.1*	-21.3%	3.5	i	-8.6
COC(=O)C1=C(C)N(CCCC(=O)O)C(=O)NC1c1ccccc1OS(=O)(=O)c1ccccc1[N+](=O)[O-] (stereo not drawn)	-9.3	8.5	30.3%	-18.1	i	0.8
Cc1cccc(NC(=O)c2cc(S(=O)(=O)N(C)c3ccc(F)cc3)ccc2Cl)n1	-57.3*	0.7	3.4%	-4.1	i	2.6
Cc1cc(NC(=O)CCCC(=O)OCC(F)(F)C(F)F)cc(C)c1C(=O)O	6.2	14.5	-1.9%	0.2	-112.0%*	1.5
O=C(COC(=O)C1(c2ccccc2F)CCCC1)Nc1ccc(C(F)(F)F)cc1[N+](=O)[O-]	x	x	x	-4.0	x	x
CN(C)C(=O)/N=N/C(=O)N(C)C	x	x	2.99µM*	x	x	1.1
COc1ccc(NC(=S)N(CCCN2CCCCCC2)Cc2cccs2)cc1	8.1	-7.2	-10.1%	2.3	i	4.6
COc1ccc(OCCCN2CCCCCC2)cc1	-64.4*	-3.5	27.1%	-3.6	i	1.4
CC1=C(/C=C/C(C)=C/C=C/C(C)=C/C(=O)Nc2ccc(O)cc2)C(C)(C)CCC1	23.2	69.1*!	u	-3.2	i	2.7
CCOC(=O)N1CCN(CC(=O)Nc2c(C(=O)OC)[nH]c3ccccc23)CC1	8.8	7.8	10.9%	-8.4	i	-1.2
COc1ccc(/C=C/C(=O)NC2CCCC2)c(OC)c1	x	x	x	11.9	x	x
Cc1ccc(C(=O)N2CCN(c3ccccc3)CC2)cc1S(=O)(=O)N1CCCC1	0.2	-1.3	6.3%	-5.6	-107.0%*	10.1
CCOc1ccc(Nc2nnc(SCc3nc4ccccc4c(=O)[nH]3)s2)cc1	-61.8*	-15.8	-20.7%	-2.3	i	3.4
Cc1ccn2c(Nc3ccccc3C)c(-c3ccccn3)nc2c1	-59.4*	-20.0	-1.6%[11.4 µM]	2.4	i	-5.5
COC(=O)c1cccc(NC(=O)CN2CCN(Cc3ccccc3)CC2)c1	-50.5*	-10.1	-12.4%	0.5	x	6.4
COc1ccc(C(=O)C2CCCN(C/C=C/c3ccccc3OC)C2)c(OC)c1 (stereo not drawn)	-72.1*	-28.3	2.7%	-1.0	i	7.4
Cc1ccc(CNC(C)c2ccccc2)cc1 (stereo not drawn)	-54.9*	-7.8	-18.1%	-3.7	i	-3.1
CC(C)n1nc(C(=O)OCC(=O)c2c[nH]c3ccccc23)c2ccccc2c1=O	46.4	59.2*	15.9%	-2.9	i	0.0
OC(CSc1ccccc1)CN1CCN(c2ccccc2)CC1 (stereo not drawn)	u	-1.9	-16.5%	-0.8	i	-2.6
O=[N+]([O-])c1ccc2c(c1)C(N1CCN(CCO)CC1)Cc1ccc(F)cc1S2 (stereo not drawn)	-106.1*	-20.5	x	-3.4	i	-11.6
CCCCc1cc(=O)oc2c(CN3CCN(C)CC3)c(O)ccc12	-17.3	-6.8	16.0%	-4.2	i	-8.4
CCn1c(=S)sc2c(=O)n(CC(=O)Nc3ccccc3C(F)(F)F)c(C)nc21	-6.8	31.8*	15.6%	-7.5	x	-7.8
COc1cccc(C(=O)/C=C/c2ccc(Br)cc2)c1	x	x	x	-2.9	x	x
